# Experimental data as given in the supplement of paper PMC10338343.
# ± gives the standard deviation. The full ranking holds about 8,200 sequences; the median of “pre-steady-state target cleavage rate” is about 0.024, and the highest 2% start at about 1.3. This excerpt belongs to a sample that is enriched for the highest values.
# Test system: MIWI (PIWIL1) piRISC loaded with L1MC piRNA (30 nt)
# Test: pre-steady-state target cleavage rate (min^-1); MIWI and MILI are mouse PIWI proteins and EfPiwi is from a freshwater sponge; tags in brackets are library labels; higher = faster piRNA-guided slicing of the target
# Settings: guide: L1MC piRNA 5'p-UAACUAAAUACUAUGCAAGCUGUAGGUCCU
# Method in brief: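 A burst-and-steady-state fit was used to obtain the pre-steady-state cleavage rate. The input data were sequencing reads of uncleaved targets, normalised to depth and to weakly complementary targets, from a […] transcribed, DNA-blocked target RNA library mixed with 1 nM active affinity-purified piRISC holding one synthetic guide, with or without 500 nM GTSF1 partner protein, in HEPES–potassium acetate buffer at 33 °C for 0–8 or 0–960 min. Three trials were pooled and k3 was capped at 0.0001 min^-1.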
# [1] = auxiliary factor: 500 nM mouse GTSF1
# [2] = auxiliary factor: none (no GTSF1)
# 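Also: 1 nM active piRISC with 0.1 nM target library at 33 °C single turnover.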
Sequence,pre-steady-state target cleavage rate [1],pre-steady-state target cleavage rate [2]
UCGACCUACGGCUUGCAUAGUAUUUAGUUA,1.35 ± 0.053,0.069 ± 0.011
AGGACGAACAGCUUGCAUAGUAUUUACAAA,0.245 ± 0.037,0.00641 ± 0.0027
UCCACCUACAGCUACGAUAGUAUUUAGUUA,0.121 ± 0.016,–
UCGACCUACAGGUUGCAUAGUAUUUAGUUA,1.14 ± 0.053,0.0468 ± 0.0088
UCCUGGAUGUGCUUGCAUAGUAUUCUAGUUA,0.211 ± 0.037,0.0155 ± 0.0049
UAGACCUACAGCUUGCAUAGUAUUUAGUUA,1.31 ± 0.043,0.0672 ± 0.011
UCCUGGAUGUCGAACCAUAGAAUAUAGUUA,–,< 0.0001
UCCUGGAUGUCGAACGUUUGUAUAUAGUUA,< 0.0001,–
UCCUGGAUGACUUGCAUAGUAUUUAGUUA,0.412 ± 0.03,0.0206 ± 0.0053
UCGACCAACAGCUAGCAUAGUAUUUAGUUA,1.08 ± 0.046,0.0286 ± 0.0073
UCCUGCUACAGCUUGCAUGUAUUUAGUUA,0.413 ± 0.054,0.00516 ± 0.0026
UGGAGCUUCAGCUUGCAUAGUAUUUAGUUA,1.34 ± 0.048,0.0706 ± 0.01
UCGACCUACAGCUUGCUUAGUAUUUAGUAA,1.02 ± 0.068,0.0176 ± 0.005
UCCUGGUUCAGCUUGCAUAGUAUUUAGUAA,0.528 ± 0.055,0.0354 ± 0.008
UCGUCCUACAGCUUGCAUAGUAUUUAGUAA,0.82 ± 0.037,0.0372 ± 0.0076
AGGACCUACCGCUUGCAUAGUAUUUAGUUA,1.43 ± 0.082,0.0866 ± 0.017
UCCACCUACCGCUUGCAUAGUAUUUAGUUA,1.11 ± 0.05,0.0544 ± 0.0086
UGGACCUACAGCUUGCAUAGUUAAUAGAAA,0.0323 ± 0.01,–
UCCUGGAACACUUGCAUAGUAUUUAGUUA,0.596 ± 0.032,0.0132 ± 0.0044
UCCACCUACAGCUUGCAUAGUAUAAUCAAA,0.327 ± 0.056,–
UCCAUCCUACAGCUUGCAUAGUAUUUAGUUA,0.558 ± 0.029,0.0561 ± 0.0096

Sequence,pre-steady-state target cleavage rate [1],pre-steady-state target cleavage rate [2]
UGGAGCUACAGCUUGGAUAGUAUUUAGUUA,1.11 ± 0.083,0.0533 ± 0.0083
UCCUGGAUGAGCUUGCUAUGUAUUUAGUUA,0.00494 ± 0.0027,0.00308 ± 0.0029
UCGACCUACAGCUUGCAUAGUAUUAACAAA,0.401 ± 0.044,–
UGGUCCAACAGCUUGCAUAGUAUUUAGUUA,0.852 ± 0.034,0.0715 ± 0.01
AGGACCUUCAGCUUGGAUAGUAUUUAGUUA,1.48 ± 0.052,0.0657 ± 0.012
UGGACCUACAGCUUGCAUAGUUAUUUAGUUA,0.0473 ± 0.0076,0.00533 ± 0.0021
UCCACGUACAGCUUGCAUAGUAUUUAGUAA,0.521 ± 0.032,0.0319 ± 0.0057
UGGACCUACAGCUUCGAUAGUAUUUAGUAA,0.307 ± 0.04,–
UCGUCCUACACCUUGCAUAGUAUUUAGUUA,0.986 ± 0.045,0.0586 ± 0.0084
UGGACCUACGGCUUGCAUAGUAUUUAGUUA,1.44 ± 0.1,0.0662 ± 0.013
UCCUCCUACAGCUUGCAUAGUAUUUACUUA,0.383 ± 0.042,0.0348 ± 0.0074
UCCUGGUACAGCUAGGAUAGUAUUUAGUUA,0.611 ± 0.084,0.00486 ± 0.002
UCCUGGAUGUCGAACCAUACUAAUUAGUUA,–,< 0.0001
UCCUGGAUGUCCUUGCAUAGUUUUUACUUA,0.00583 ± 0.0041,–
UCGACCUACAGCUUGCAUAGUAUUUAGUCA,0.947 ± 0.041,0.0656 ± 0.013
UCGACCUACAGCUUGCAUAGUAUUAAGAUA,0.248 ± 0.029,0.00627 ± 0.0027
UGGACCUACAGCAUCCAUAGUAUUUAGUUA,0.102 ± 0.017,0.00273 ± 0.002
UCCUCCUUACAGCUUGCAUAGUAUUUAGUUA,1.3 ± 0.052,0.0583 ± 0.011
UCCUGGAUGAGCUAGCAUAGUAUUUAGUUA,0.617 ± 0.05,0.0107 ± 0.0036
UCGACCUAGAGCUUGCAUAGUAUUUAGAAA,0.441 ± 0.048,0.00689 ± 0.0021
UCCUGGAUCAGCUUGCUAAGUAUUUAGUAA,0.00706 ± 0.004,–

Sequence,pre-steady-state target cleavage rate [1],pre-steady-state target cleavage rate [2]
AGGAUCCUACAGCUUGCAUAGUAUUUAGUUA,1.4 ± 0.068,0.118 ± 0.023
UCCUGCUACAGCUUGGUUAGUAUUUUCAAA,0.00524 ± 0.0039,–
UCGACCUACAGGUUGCAAAGUAUUUAGUUA,1.33 ± 0.054,0.0193 ± 0.0046
UCGAGCUACAGCAUGCAUAGUAUUUAGUUA,1.19 ± 0.054,0.0332 ± 0.0062
UCCACGUACAGCUUGGAUAGUAUUUAGUUA,1.14 ± 0.065,0.0509 ± 0.0081
UCCACCUACAGCGUUGCAUAGUAUUUAGUUA,1.03 ± 0.13,0.0279 ± 0.005
UGGACCUACAAGCUUGCAUAGUAUUUAGUUA,1.03 ± 0.058,0.0528 ± 0.0098
UCCUGGAUCAGCUUGCAUAGUAAUUAGAUA,0.216 ± 0.036,0.0126 ± 0.0029
UCCUGGAUGUCCUUGCAUAGUAUUUAGUGUA,0.0232 ± 0.0073,0.00487 ± 0.0027
UCCUGGAUCAGCUUGUAUAGUAUUUAGUUA,1.64 ± 0.1,0.0468 ± 0.012
UCCUCCAUGAGCUUGCAUAGUAUUUAGUAA,0.471 ± 0.029,0.0262 ± 0.0057
UGGAGCUACAGCUUGCUUAGUAUUUAGUUA,1.33 ± 0.062,0.0391 ± 0.0074
UCCUGGAUGUCGAUGCAUAGUAUUUGAGUUA,0.0114 ± 0.0044,–
UCGACCUACAGCCUUGCAUAGUAUUUAGUUA,1.28 ± 0.046,0.0668 ± 0.014
UGGACCUACAGCUUACAUAGUAUUUAGUUA,1.53 ± 0.079,0.0508 ± 0.0082
AGCACCUAGAGCUUGCAUAGUAUUUAGUUA,1.47 ± 0.37,0.00468 ± 0.0035
UCGACCUACAGCUUGGAUAGUAUUUACAAA,0.179 ± 0.036,–
UGGACCUACAGCUUGCAAAGUAUUUAGUUA,1.36 ± 0.058,0.0474 ± 0.0097
UCCACCUACAGCAUGGAUAGUAUUUAGUUA,1.34 ± 0.062,0.0231 ± 0.0039
UCCUGCUACAGCUUGCAUAGUCUUUAGUUA,0.279 ± 0.034,0.0195 ± 0.0047
AGGACCUACAGCUUGCAUAGUAUAUUCAAA,0.419 ± 0.072,–
